Compounds with a hit are over-represented: about 6.5% of the library has one in this group of screens.
HCMV antiviral: blocks human cytomegalovirus replication | HFF cells, HCMV-luciferase reporter, 72 h; stronger effect = lower value | 410,000 tested, 4.5% active | activity change, negative = inhibition, % at 57.5 µM; in the data active means activity change below about -60%; inconclusive means no clear call, values can overlap the other calls; inactive means above about -39%
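Compounds were evaluated in HFFs infected with an HCMV luciferase reporter virus (MOI 1 PFU/cell). Luciferase in lysates collected 72 h post infection served as the replication measure.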
MARV entry inh: blocks Marburg virus binding to or entry into cells | Marburg virus pseudotyped entry inhibition, cell reporter | Potency, µM (titrated, usually from 37.8 µM), actives largely listed as inhibitors | 300,000 tested, 1.8% active; calls by dose curve; tested in HEK293 cells
LASV entry inh: Lassa virus entry inhibition. 300,000 tested, 1.2% active. Lassa virus pseudotype entry inhibition, cell reporter. Potency, µM (series often up to 37.9 µM), hits mostly inhibitors; calls by dose curve; tested in HEK293 cells; further: nearly all actives have a fitted effect of over 50% in size
Vaccinia mCherry: inhibitors of vaccinia virus infection (mCherry reporter signal); AID 720579; 310,000 tested, 0.63% active; Potency, µM (series often up to 36.5 µM), usual class: inhibitors; Vaccinia virus mCherry reporter infection, fluorescence; calls by dose curve; tested in A549 cells; further: nearly all actives have a fitted effect of over 35% in size
VACV Venus inh: inhibitors of vaccinia virus (Venus reporter); Potency, µM (series often up to 36.5 µM), hits mostly inhibitors; 330,000 tested, 0.46% active; Vaccinia virus Venus reporter expression, fluorescence; AID 720580; calls by dose curve; tested in A549 cells; further: nearly all actives have a fitted effect of over 30% in size
FMDV inh: antivirals against foot and mouth disease virus. Potency, µM (doses to about 57.9 µM), most hits filed as inhibitors. 410,000 tested, 1.2% active. AID 1159524. FMDV antiviral cell-based qHTS; calls by dose curve; tested in HEK293T cells; further: read-out not given here; nearly all actives have a fitted effect of over 45% in size
Numbers stand for hits; 0 = inactive; ? = inconclusive; - = not tested or not shown; [ ] = remark or other dose.

SMILES	HCMV antiviral	MARV entry inh	LASV entry inh	Vaccinia mCherry	VACV Venus inh	FMDV inh
O=C(NC1CCS(=O)(=O)C1)Oc1ccc(Cl)cc1 (stereo not drawn)	-106	0	0	-	-	0
C/C(=N\OCC(=O)Nn1c(=O)[nH]c2ccccc2c1=O)c1cccs1	?	-	-	0	0	0
Cc1ccc(-n2nc3c(=O)n(C(C)C(=O)NCc4ccc(Cl)cc4)nc(C)c3c2C)cc1 (stereo not drawn)	-67.9	-	-	-	-	?
O=C(C[n+]1cc(-c2ccccc2)n2c1CCCCC2)c1ccc(Br)cc1	0	0	0	0	0	?
COCC(=O)N1CCC(Oc2ccc(C(=O)N(C)CCCC3CCCC3)cc2)CC1	-67	-	-	-	-	?
Cc1ccccc1CC1(CO)CCCN(Cc2ccc(C#CC(C)(C)O)cc2)C1 (stereo not drawn)	0	?	0	0	0	0
CN(c1cccc(NC(=O)CN(c2ccc(F)cc2)S(C)(=O)=O)c1)S(C)(=O)=O	0	0	0	0	0	0
CC(=O)c1cccc(-c2cnc3ccc(-c4cccc(CO)c4)nn23)c1	-95	-	-	-	-	-
Cc1ccc(N2C(=O)CC(Cc3ccc(Cl)cc3)C2=O)cc1 (stereo not drawn)	0	0	0	0	0	0
O=C(Nc1cccs1)Nc1c(F)c(F)c(F)c(F)c1F	-61	0	?	0	0	0
COc1ccc(S(=O)(=O)N2CCN(c3ccc(F)cc3)CC2)cc1C(=O)N1CCCC1	0	0	-	0	0	0
COc1c2ccccc2nn1-c1ccc(I)cc1	0	-	-	-	-	-
CCCC(=O)N1c2ccccc2-c2nnc(SC)nc2OC1c1sccc1C (stereo not drawn)	0	0	0	0	0	0
Cc1c(C)c2ccc(OCC(=O)Nc3cccnc3)cc2oc1=O	0	-	-	-	-	0
O=C(COC(=O)Cc1c[nH]c2ccccc12)Nc1cc(S(=O)(=O)N2CCOCC2)ccc1Cl	0	-	-	-	-	0
CCCN(CC)c1ncnc2[nH]ncc12	-65	?	0	0	0	0
CCOC(=O)C1CCN(C(=O)c2c(C)oc3c2C(=O)c2ccccc2C3=O)CC1	0	0	?	14µM	14µM	28µM
COc1ccc(-c2nnc(N3CCC(C)CC3)c3ccccc23)cc1	-63	0	0	0	0	0
O=C(c1ccccc1-c1ccccc1)N1CCN(c2ccccn2)CC1	0	?	?	0	0	0
Cc1ccc2nc3c(c(N)c2c1)CCN3c1ccccc1	0	?	?	?	0	?
OC(c1ccc2c(c1)CN(Cc1cccn1-c1ncccn1)CCO2)C1CCCCC1 (stereo not drawn)	-	-	-	0	0	0
CNCCCC1c2ccccc2C=Cc2ccccc21	0	3.55µM	?	0	?	0
C(=N\N=C\c1ccccn1)/c1ccccn1	0	0	0	0	0	0
CC1CC(C)CN(C(=O)CCC(=O)Nc2nnc(C3CCCCC3)s2)C1 (stereo not drawn)	0	-	-	-	-	0
COc1ccccc1C(CC(=O)c1ccccc1)CC(=O)c1ccccc1	-77	?	?	0	0	0
SMILES	HCMV antiviral	MARV entry inh	LASV entry inh	Vaccinia mCherry	VACV Venus inh	FMDV inh
CC(C)Cc1nc2oc3c(Cl)ncnc3c2c2c1CCC2	-96	?	?	0	0	0
Cc1cc2nc(-c3ccc(SCc4ccc(C(=O)O)cc4)nc3)[nH]c2cc1C	0	5.6µM	?	0	0	0
Fc1ccc(F)c(Nc2c3c(nc4ccc(Cl)cc24)CCC3)c1	-68.6	?	0	0	0	?
Cc1ccccc1C(=O)Nc1cccc(NC(=O)c2ccc(-c3ccc(Br)cc3)o2)c1	-96	?	?	-	0	?
COc1cc2c(cc1OC)C(C)N(C(=O)c1cc3c(C)cc(C)cc3[nH]1)CC2 (stereo not drawn)	0	3.2µM	?	0	0	0
C=CCOc1ccc(C2NC(=O)c3ccccc3O2)cc1OC (stereo not drawn)	0	-	-	0	0	0
COc1ccc(-c2nc(-c3ccccc3)oc2NC(C)c2ccccc2)cc1 (stereo not drawn)	-	0	?	-	-	-
COc1ccc(NC(=O)c2cccc(Oc3ccc([N+](=O)[O-])cc3Cl)c2)cc1	-87	?	?	?	0	0
Cn1nc(C(=O)NC2CCC(O)CC2)c2ccccc2c1=O (stereo not drawn)	-65	-	-	-	-	0
Cc1ccc(C(=O)NCc2ccco2)cc1	0	-	-	-	-	0
O=C1/C(=C/c2ccccc2)CCc2ccc(Cl)nc21	-63	?	?	0	0	35µM
COc1cccc(CN(CC(=O)NCc2ccco2)C(=O)CNS(=O)(=O)c2ccccc2)c1	-61.4	0	0	0	0	0
CN[C@@H](C)[C@H](O)c1ccccc1	-	11µM	-	0	0	0
CCCN1C=CC(=C2C(=O)c3ccccc3C2=O)C=C1	-98	0.21µM	0.21µM	-	-	1µM
CC(C)c1ccc(Cc2cn3cc(-c4cc5ccccc5oc4=O)nc3s2)cc1	-78	?	0	?	?	0
CC12CC3CC(C)(C1)CC(C(O)CN1CCOCC1)(C3)C2 (stereo not drawn)	0	-	-	-	-	0
c1ccc(Cc2nnc3sc(-c4ccncc4)nn23)cc1	?	0	0	-	-	0
Cc1cc(NC(=O)COn2nnc3ccc(S(C)(=O)=O)cc32)ccc1Br	?	-	-	-	-	0
CCOc1c(/C=C(\C#N)C(N)=O)c2ccccc2n1CC	-67	?	0	0	0	?
Cc1ccc(C)c(NC(=O)CN2C(=O)c3cccc4cccc2c34)c1	0	0	0	0	?	0
C/C(=N\NC(=S)Nc1cc(S(=O)(=O)N2CCOCC2)ccc1Cl)c1ccc(N2CCOCC2)cc1	0	-	-	0[7.34 µM]	0[7.34 µM]	0
COC(=O)c1cc(C)nc(Nc2nc(C(N)Cc3ccc(F)cc3)cs2)n1 (stereo not drawn)	0	-	-	0	0	0
COc1ccc(N2CCN(C(=O)c3[nH]c(C(F)(F)F)nc3-c3ccccc3)CC2)cc1	0	-	-	0	0	0
O=C1/C(=C/c2ccccc2F)SC(=S)N1CC(=O)N1CCCCC1c1cccnc1 (stereo not drawn)	-76	-	-	-	-	0
COc1cccc(NC(=O)CC(C)S(=O)(=O)c2ccc3c(c2)NC(=O)CO3)c1 (stereo not drawn)	0	-	0	0	0	0
Cc1nn(-c2ccccc2)c(C)c1-c1cc(C(=O)N/N=C/c2cccnc2)[nH]n1	0	-	-	-	-	-
Cc1cc[n+](CCC2CCCCC2)cc1	-	-	-	0	?	-
CCCCNC(=O)[C@@H]1CC=C[C@@H]2CCN(Cc3ccccc3)C(=O)[C@@H]21	-	-	-	0	0	-

Assay outcomes from PubChem BioAssay.
